# Results reported in PubChem BioAssay (EPA / NIEHS).
# Inconclusive results are not listed. The source made the active and inactive calls. The calls were made as follows: active = hit-call score of the fitted dose curve at least 0.9, where 1 is the maximum; inconclusive = response in the unintended direction; inactive = score below 0.9.
# Tests used:
# [1] = target: Oxysterols receptor LXR-alpha (Homo sapiens) (UniProt Q13133); test: ATG_LXRa_TRANS: Attagene TRANS-FACTORIAL HepG2 Assay for human Liver X Receptor alpha (LXRa) (AID 2282980); settings: HepG2 Attagene TRANS reporter, LXRa transactivation
# Method in brief: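 In this multiplexed TRANS system, compounds act on HepG2 cells carrying GAL4-UAS reporter units and a receptor-GAL4 fusion for 24 h. Induced reporter RNA is amplified, fluorescently labelled and sized by capillary electrophoresis, with DMSO as baseline.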
# [2] = target: Glucocorticoid receptor (Homo sapiens) (UniProt P04150); test: ATG_GR_TRANS: Attagene TRANS-FACTORIAL HepG2 Assay for human Glucocorticoid Receptor (GR) (AID 2282978); settings: HepG2 Attagene TRANS GR reporter, mRNA transcription;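 also: activators score as hits since higher reporter transcript over DMSO is fitted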
# Method in brief: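 Transiently transfected HepG2 cells express chimeric NR-GAL4 proteins acting on GAL4-UAS reporter units. Compounds are applied for 24 h. mRNA induction over DMSO is measured by capillary electrophoresis.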
# [3] = target: Bile acid receptor (Homo sapiens) (UniProt Q96RI1); test: ATG_FXR_TRANS: Attagene TRANS-FACTORIAL HepG2 Assay for Farnesoid X Receptor (FXR) (AID 2282979); settings: HepG2 Attagene TRANS FXR-GAL4 reporter transcription;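 also: hits raise reporter mRNA above DMSO so AC50 marks FXR activation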
# Method in brief: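 After 24 h chemical treatment of transfected HepG2 cells, GAL4-UAS reporter transcripts driven by an exogenous FXR-GAL4 fusion were measured by RT-PCR and capillary electrophoresis. Increases over DMSO were fitted.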
# [4] = target: Oxysterols receptor LXR-beta (Homo sapiens) (UniProt P55055); test: ATG_LXRb_TRANS: Attagene TRANS-FACTORIAL HepG2 Assay for human Liver X Receptor beta (LXRb) (AID 2282981); settings: HepG2 Attagene TRANS GAL4-LXRb reporter, mRNA
# Method in brief: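 HepG2 cells transiently transfected with multiple reporter transcription units carrying chimeric NR-Gal4 proteins acting on GAL4-UAS reporters; compound exposure 24 h. Reporter mRNA quantified by RT-PCR, 6-FAM labelling, HpaI digestion and capillary electrophoresis; gain of signal versus DMSO.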
# [5] = target: Hepatocyte nuclear factor 4-alpha (Homo sapiens) (UniProt P41235); test: ATG_HNF4a_TRANS: Attagene TRANS-FACTORIAL HepG2 Assay for human Hepatocyte Nuclear Factor 4 alpha (HNF4a) (AID 2282982); settings: HepG2 HNF4a transactivation reporter, mRNA readout
# Method in brief: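 HepG2 cells transiently transfected with multiplexed GAL4-UAS reporter units responsive to chimeric NR-GAL4 proteins; compound exposure 24 h. Reporter mRNA quantified by RT-PCR, 6-FAM labelling, HpaI digestion and capillary electrophoresis; gain of signal versus DMSO baseline.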
# [6] = ATG_M_06_TRANS: Attagene TRANS-FACTORIAL HepG2 Assay for M06 Transcription Factor (Internal Marker) (AID 2282983); settings: HepG2 Attagene TRANS M06 internal marker reporter;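 also: reporter transcript level by RT-PCR then capillary electrophoresis fluorescence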
# Method in brief: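 Internal-marker background readout from a multiplexed TRANS reporter system in HepG2; 24 h dosing; mRNA induction quantified by RT-PCR plus capillary electrophoresis fluorescence; DMSO as negative control and baseline.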
# [7] = target: Nuclear receptor subfamily 4 group A member 2 (Homo sapiens) (UniProt P43354); test: ATG_NURR1_TRANS: Attagene TRANS-FACTORIAL HepG2 Assay for human Nuclear Receptor Related Protein 1 (NURR1) (AID 2282985); settings: HepG2 Attagene TRANS reporter, mRNA readout
# Method in brief: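 HepG2 cells transiently transfected with GAL4-UAS reporter units and chimeric NR-Gal4 constructs; chemical exposure 24 h. Reporter mRNA quantified by RT-PCR, fluorescent labelling and capillary electrophoresis; gain of signal fitted relative to DMSO baseline.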
# [8] = ATG_M_32_TRANS: Attagene TRANS-FACTORIAL HepG2 Assay for M32 Transcription Factor (Internal Marker) (AID 2282984); settings: HepG2 Attagene TRANS M32 internal marker reporter;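 also: transcript level of a background control reporter unit measured by RT-PCR and capillary electrophoresis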
# Method in brief: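 HepG2 cells transiently transfected with multiple GAL4-UAS reporter transcription units, dosed for 24 hours; reporter mRNA quantified by RT-PCR, 6-FAM primer extension, HpaI digestion and capillary electrophoresis. Gain-of-signal fitted versus DMSO baseline; internal background-control marker.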
# [9] = target: Estrogen-related receptor gamma (Homo sapiens) (UniProt P62508); test: ATG_ERRg_TRANS: Attagene TRANS-FACTORIAL HepG2 Assay for human Estrogen-Related Receptor gamma (ERRg) (AID 2282977); settings: HepG2 Attagene TRANS reporter, ERRg transactivation;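 also: hits increase reporter signal over DMSO so potencies reflect activators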
# Method in brief: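 Transient HepG2 transfectants, 24 h compound exposure, GAL4-UAS reporter mRNA by RT-PCR/6-FAM labelling/capillary electrophoresis; positive direction vs DMSO.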
# Oxysterols receptor LXR-beta (Homo sapiens), sequence (P55055 whole entry, looked up, the tested form may be a part): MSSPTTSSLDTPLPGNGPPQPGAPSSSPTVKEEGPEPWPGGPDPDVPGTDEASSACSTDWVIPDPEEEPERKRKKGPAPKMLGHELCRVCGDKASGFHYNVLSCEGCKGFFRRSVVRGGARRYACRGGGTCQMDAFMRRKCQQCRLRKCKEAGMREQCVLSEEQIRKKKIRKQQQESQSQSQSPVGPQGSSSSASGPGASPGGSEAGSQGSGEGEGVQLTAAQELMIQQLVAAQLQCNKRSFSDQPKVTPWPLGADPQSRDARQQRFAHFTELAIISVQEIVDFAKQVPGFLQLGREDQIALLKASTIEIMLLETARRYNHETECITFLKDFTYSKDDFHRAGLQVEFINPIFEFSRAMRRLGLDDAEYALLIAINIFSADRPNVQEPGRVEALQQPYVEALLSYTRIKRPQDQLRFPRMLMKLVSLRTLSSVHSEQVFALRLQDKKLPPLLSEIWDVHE
# Bile acid receptor (Homo sapiens), sequence (Q96RI1 whole entry, looked up, the tested form may be a part): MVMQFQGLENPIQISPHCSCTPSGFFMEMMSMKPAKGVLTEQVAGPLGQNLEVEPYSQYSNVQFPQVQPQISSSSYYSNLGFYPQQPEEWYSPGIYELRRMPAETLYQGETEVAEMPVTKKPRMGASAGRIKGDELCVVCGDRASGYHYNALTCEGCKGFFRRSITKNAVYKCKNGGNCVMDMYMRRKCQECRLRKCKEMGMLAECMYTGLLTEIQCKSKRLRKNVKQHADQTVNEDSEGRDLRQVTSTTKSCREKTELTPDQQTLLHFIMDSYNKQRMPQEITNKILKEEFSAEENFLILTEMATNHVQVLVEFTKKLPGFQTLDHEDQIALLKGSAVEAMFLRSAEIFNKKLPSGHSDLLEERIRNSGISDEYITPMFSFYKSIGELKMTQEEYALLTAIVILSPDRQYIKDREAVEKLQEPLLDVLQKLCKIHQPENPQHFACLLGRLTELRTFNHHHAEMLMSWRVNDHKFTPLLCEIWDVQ
# Nuclear receptor subfamily 4 group A member 2 (Homo sapiens), sequence (P43354 whole entry, looked up, the tested form may be a part): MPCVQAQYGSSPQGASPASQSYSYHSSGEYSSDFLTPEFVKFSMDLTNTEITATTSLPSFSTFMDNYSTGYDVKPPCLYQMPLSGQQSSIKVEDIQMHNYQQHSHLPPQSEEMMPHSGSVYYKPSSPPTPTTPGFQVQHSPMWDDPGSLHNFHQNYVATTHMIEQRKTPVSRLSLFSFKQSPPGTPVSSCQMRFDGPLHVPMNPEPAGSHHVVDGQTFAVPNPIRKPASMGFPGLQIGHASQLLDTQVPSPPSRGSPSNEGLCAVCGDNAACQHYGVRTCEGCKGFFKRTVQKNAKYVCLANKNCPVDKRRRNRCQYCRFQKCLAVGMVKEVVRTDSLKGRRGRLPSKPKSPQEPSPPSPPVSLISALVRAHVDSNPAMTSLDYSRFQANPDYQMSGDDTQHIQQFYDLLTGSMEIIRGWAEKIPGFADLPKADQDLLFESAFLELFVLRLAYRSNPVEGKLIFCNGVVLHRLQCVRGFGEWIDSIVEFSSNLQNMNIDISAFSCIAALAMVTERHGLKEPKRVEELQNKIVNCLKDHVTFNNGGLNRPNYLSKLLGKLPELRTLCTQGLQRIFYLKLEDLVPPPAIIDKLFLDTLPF
# Glucocorticoid receptor (Homo sapiens), sequence (P04150 whole entry, looked up, the tested form may be a part): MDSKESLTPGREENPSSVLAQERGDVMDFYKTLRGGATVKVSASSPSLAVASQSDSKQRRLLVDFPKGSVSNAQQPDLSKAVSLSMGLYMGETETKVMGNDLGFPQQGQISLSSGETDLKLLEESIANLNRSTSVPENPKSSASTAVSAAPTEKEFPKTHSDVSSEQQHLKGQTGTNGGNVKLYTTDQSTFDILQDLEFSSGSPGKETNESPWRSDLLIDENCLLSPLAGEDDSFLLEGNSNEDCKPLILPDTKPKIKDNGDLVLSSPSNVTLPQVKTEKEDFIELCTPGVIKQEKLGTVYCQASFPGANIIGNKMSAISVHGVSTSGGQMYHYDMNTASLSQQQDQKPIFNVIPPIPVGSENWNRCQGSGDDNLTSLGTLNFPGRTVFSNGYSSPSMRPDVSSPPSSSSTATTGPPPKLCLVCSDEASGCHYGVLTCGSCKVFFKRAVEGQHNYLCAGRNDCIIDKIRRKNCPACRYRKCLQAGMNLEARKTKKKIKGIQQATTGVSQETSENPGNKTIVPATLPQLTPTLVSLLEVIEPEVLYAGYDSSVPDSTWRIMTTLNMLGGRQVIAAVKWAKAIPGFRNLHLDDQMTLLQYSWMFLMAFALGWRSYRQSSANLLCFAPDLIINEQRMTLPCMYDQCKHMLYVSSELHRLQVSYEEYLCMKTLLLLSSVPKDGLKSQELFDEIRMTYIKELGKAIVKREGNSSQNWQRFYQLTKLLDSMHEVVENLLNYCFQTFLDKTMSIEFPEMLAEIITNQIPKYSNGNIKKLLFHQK
# Hepatocyte nuclear factor 4-alpha (Homo sapiens), sequence (P41235 whole entry, looked up, the tested form may be a part): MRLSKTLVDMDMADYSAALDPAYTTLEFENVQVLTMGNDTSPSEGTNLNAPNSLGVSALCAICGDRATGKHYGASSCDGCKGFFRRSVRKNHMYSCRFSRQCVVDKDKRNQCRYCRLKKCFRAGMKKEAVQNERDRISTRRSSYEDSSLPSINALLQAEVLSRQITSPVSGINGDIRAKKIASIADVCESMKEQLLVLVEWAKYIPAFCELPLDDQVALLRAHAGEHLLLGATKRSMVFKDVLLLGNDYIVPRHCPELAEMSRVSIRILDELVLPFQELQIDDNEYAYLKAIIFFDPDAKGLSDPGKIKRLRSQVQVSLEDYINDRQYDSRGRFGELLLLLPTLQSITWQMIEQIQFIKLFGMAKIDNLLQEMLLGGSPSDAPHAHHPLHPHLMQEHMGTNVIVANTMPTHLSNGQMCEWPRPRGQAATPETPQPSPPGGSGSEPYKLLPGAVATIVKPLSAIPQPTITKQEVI
# Oxysterols receptor LXR-alpha (Homo sapiens), sequence (Q13133 whole entry, looked up, the tested form may be a part): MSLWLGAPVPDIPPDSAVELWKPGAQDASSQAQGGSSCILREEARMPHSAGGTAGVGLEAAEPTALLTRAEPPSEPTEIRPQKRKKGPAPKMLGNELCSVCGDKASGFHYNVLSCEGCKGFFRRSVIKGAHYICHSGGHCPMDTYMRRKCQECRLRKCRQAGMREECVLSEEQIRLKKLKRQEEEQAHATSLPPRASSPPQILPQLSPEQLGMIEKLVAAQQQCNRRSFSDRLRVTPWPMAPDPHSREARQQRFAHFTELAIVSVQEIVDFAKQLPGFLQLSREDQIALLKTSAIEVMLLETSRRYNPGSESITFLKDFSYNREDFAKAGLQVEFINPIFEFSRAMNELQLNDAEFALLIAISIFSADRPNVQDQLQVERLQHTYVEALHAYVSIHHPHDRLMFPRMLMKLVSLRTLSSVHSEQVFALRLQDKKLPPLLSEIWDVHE
# Estrogen-related receptor gamma (Homo sapiens), sequence (P62508 whole entry, looked up, the tested form may be a part): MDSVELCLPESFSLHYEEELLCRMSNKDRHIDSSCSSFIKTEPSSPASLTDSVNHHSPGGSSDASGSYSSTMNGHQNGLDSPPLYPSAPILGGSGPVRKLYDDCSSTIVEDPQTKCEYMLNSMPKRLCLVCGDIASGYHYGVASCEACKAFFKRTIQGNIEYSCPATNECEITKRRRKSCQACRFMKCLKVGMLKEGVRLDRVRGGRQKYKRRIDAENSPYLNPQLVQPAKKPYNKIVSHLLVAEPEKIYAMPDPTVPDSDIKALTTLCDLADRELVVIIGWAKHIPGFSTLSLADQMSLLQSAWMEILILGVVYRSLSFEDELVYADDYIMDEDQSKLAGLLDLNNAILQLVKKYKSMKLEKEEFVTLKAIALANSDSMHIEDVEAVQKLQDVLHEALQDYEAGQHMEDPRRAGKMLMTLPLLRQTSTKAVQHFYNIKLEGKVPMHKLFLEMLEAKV
compound,measurement,setting,value
CC(C)NC(=O)N1CC(=O)N(c2cc(Cl)cc(Cl)c2)C1=O,outcome,[1],inactive
CC1(C)CCC(=Cc2ccc(Cl)cc2)C1(O)Cn1cncn1 (stereo unspecified),outcome,[1],inactive
CS(=O)(=O)c1ccc(C(=O)C2C(=O)CCCC2=O)c([N+](=O)[O-])c1,outcome,[2],inactive
same,outcome,[3],inactive
same,outcome,[4],inactive
same,outcome,[5],inactive
same,outcome,[6],inactive
same,outcome,[7],inactive
O=c1n(Cl)c(=O)n(Cl)c(=O)n1Cl,outcome,[2],inactive
same,outcome,[4],inactive
same,outcome,[5],inactive
same,outcome,[7],inactive
CCNP(=S)(OC)O/C(C)=C/C(=O)OC(C)C (stereo unspecified),outcome,[4],inactive
same,outcome,[5],inactive
same,outcome,[6],inactive
same,outcome,[7],inactive
OC(c1ccc(Cl)cc1)(c1ccc(Cl)cc1)C(Cl)(Cl)Cl,outcome,[2],inactive
same,outcome,[4],inactive
same,outcome,[5],inactive
same,outcome,[6],inactive
Nc1cnn(-c2ccccc2)c(=O)c1Cl,outcome,[4],inactive
CC(C)(C)C(=O)C(Oc1ccc(Cl)cc1)n1cncn1 (stereo unspecified),outcome,[2],inactive
same,outcome,[4],inactive
same,outcome,[5],inactive
CC(C)Nc1nc(Cl)nc(NC(C)C)n1,outcome,[4],inactive
same,outcome,[5],inactive
same,outcome,[6],inactive
same,outcome,[7],inactive
COc1cc(Cl)c(OC)cc1Cl,outcome,[2],inactive
same,outcome,[4],inactive
same,outcome,[5],inactive
same,outcome,[6],inactive
CCCN(CC)CC1COC2(CCC(C(C)(C)C)CC2)O1 (stereo unspecified),outcome,[2],inactive
same,outcome,[4],inactive
same,outcome,[5],inactive
CC(C)C1(C)N=C(c2ncccc2C(=O)O)NC1=O (stereo unspecified),outcome,[2],inactive
same,outcome,[3],inactive
same,outcome,[4],inactive
same,outcome,[5],inactive
COCC(C)N(C(=O)CCl)c1c(C)csc1C (stereo unspecified),outcome,[4],inactive
same,outcome,[6],inactive
same,outcome,[7],inactive
O=C(O)c1c(Cl)ccc2cc(Cl)cnc12,outcome,[4],inactive
CC(C)=CC1C(C(=O)OCc2coc(Cc3ccccc3)c2)C1(C)C (stereo unspecified),outcome,[2],inactive
same,outcome,[3],inactive
same,outcome,[4],inactive
same,outcome,[5],inactive
same,outcome,[6],inactive
same,AC50,[7],33.9 µM (active)
Cn1c(-c2ccccc2)cc(-c2ccccc2)[n+]1C,outcome,[4],inactive
same,outcome,[5],inactive
COCc1cnc(C2=NC(C)(C(C)C)C(=O)N2)c(C(=O)O)c1 (stereo unspecified),outcome,[2],inactive
same,outcome,[3],inactive
same,outcome,[4],inactive
same,outcome,[5],inactive
same,outcome,[6],inactive
same,outcome,[7],inactive
CCSC(=O)N1CCCCCC1,outcome,[4],inactive
same,outcome,[7],inactive
Cc1ccc(N=CN(C)C=Nc2ccc(C)cc2C)c(C)c1,outcome,[2],inactive
same,outcome,[4],inactive
same,outcome,[6],inactive
CCN(CC)C(=O)C(C)Oc1cccc2ccccc12 (stereo unspecified),outcome,[4],inactive
same,outcome,[5],inactive
same,outcome,[6],inactive
same,outcome,[7],inactive
CNC(=O)Oc1cccc2ccccc12,outcome,[3],inactive
same,outcome,[4],inactive
same,outcome,[7],inactive
CCCC(=NOCC)C1=C(O)CC(CC(C)SCC)CC1=O (stereo unspecified),outcome,[2],inactive
same,outcome,[4],inactive
same,outcome,[5],inactive
same,outcome,[8],inactive
same,outcome,[7],inactive
CNC(=O)N(C)c1nnc(C(C)(C)C)s1,outcome,[4],inactive
same,outcome,[5],inactive
same,outcome,[6],inactive
same,outcome,[7],inactive
Nc1c(Cl)c(Cl)nc(C(=O)O)c1Cl,outcome,[2],inactive
same,outcome,[4],inactive
same,outcome,[5],inactive
same,outcome,[8],inactive
same,outcome,[7],inactive
Clc1nc(Cl)nc(Nc2ccccc2Cl)n1,outcome,[4],inactive
same,outcome,[7],inactive
CCCCC(O)(Cn1cncn1)c1ccc(Cl)cc1Cl (stereo unspecified),outcome,[9],inactive
same,outcome,[6],inactive
same,outcome,[7],inactive
Cc1nc(N(C)C)nc(OC(=O)N(C)C)c1C,outcome,[2],inactive
same,outcome,[3],inactive
same,outcome,[7],inactive
CN/C(=N\[N+](=O)[O-])NCc1cnc(Cl)s1,outcome,[1],inactive
same,outcome,[4],inactive
same,outcome,[6],inactive
O=P(O)(O)CCCl,outcome,[3],inactive
same,outcome,[1],inactive
same,outcome,[4],inactive
same,outcome,[5],inactive
same,outcome,[6],inactive
same,outcome,[7],inactive
COC(=O)NC(=S)Nc1ccccc1NC(=S)NC(=O)OC,outcome,[2],inactive
same,outcome,[4],inactive
same,outcome,[5],inactive
same,outcome,[7],inactive
CCOc1nc(F)cc2nc(S(=O)(=O)Nc3c(Cl)cccc3Cl)nn12,outcome,[2],inactive
same,outcome,[3],inactive
same,outcome,[1],inactive
same,outcome,[4],inactive
same,outcome,[5],inactive
same,outcome,[7],inactive
CCOP(=S)(OCC)Oc1nc(Cl)n(C(C)C)n1,outcome,[2],inactive
same,AC50,[4],16.4 µM (active)
same,outcome,[5],inactive
same,outcome,[6],inactive
same,outcome,[7],inactive
Cc1cnc(C2=NC(C)(C(C)C)C(=O)N2)c(C(=O)O)c1 (stereo unspecified),outcome,[4],inactive
same,outcome,[5],inactive
CC1(C)CON(Cc2ccccc2Cl)C1=O,outcome,[4],inactive
same,outcome,[5],inactive
same,outcome,[8],inactive
CCOP(=O)(OCC)Oc1nc(Cl)c(Cl)cc1Cl,outcome,[2],inactive
same,outcome,[4],inactive
same,outcome,[6],inactive
same,outcome,[7],inactive
Clc1cccc(C(Cl)(Cl)Cl)n1,outcome,[3],inactive
same,outcome,[4],inactive
same,outcome,[6],inactive
CCN(CC)c1nc(C)cc(OP(=S)(OC)OC)n1,outcome,[4],inactive
same,outcome,[5],inactive
same,AC50,[7],62.9 µM (active)
CO/N=C(/C1=NOCCO1)c1ccccc1Oc1ncnc(Oc2ccccc2Cl)c1F,outcome,[2],inactive
same,outcome,[3],inactive
same,outcome,[4],inactive
same,outcome,[5],inactive
same,outcome,[8],inactive
same,outcome,[7],inactive
